An excerpt weighted towards active compounds, which were near 11% of everything screened.
PNC inhibitor: inhibitors of perinucleolar compartment assembly; PC3M PTB-GFP, PNC prevalence imaging, 16 h; hits give low values; activity change (PNC), negative = inhibition, % at 10 µM; hit rate 3.1% among 140,000;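 active = readout at or below -70, meaning at least 70% loss of cells showing the perinucleolar compartment, a nuclear body marking cancer cells; inconclusive = readout between -30 and a set limit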;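 note: plate controls were DMSO wells for no effect and camptothecin positive control wells for full effect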
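PC3M cells stably expressing PTB-GFP, 750–1000 cells/well, treated 16 h at 37 °C with compound (23 nl of library stock), in duplicate. After paraformaldehyde fixation and Hoechst stain, imaged at 20x; PNC prevalence scored by image analysis.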
ALDH1A1 inh: inhibitors of human aldehyde dehydrogenase 1A1. hit rate 7.3% among 220,000. Purified ALDH1A1, NADH fluorescence, propionaldehyde substrate. Potency, µM (highest dose often 75.3 µM), for inactives: at the highest dose activity, negative = inhibition, actives largely listed as inhibitors;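 note: potency is the fitted concentration of half-maximal effect; plate controls were no enzyme wells and a reference inhibitor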
JMJD2E inh: blocks human JMJD2E demethylase activity; hit rate 1.6% among 230,000; B2RXH2; AID 2147; Potency, µM (series often up to 57.1 µM), inactives show at the top dose activity change, negative = inhibition, usual class: inhibitors; JMJD2E catalytic domain, FDH-coupled NADH fluorescence (FDH is formaldehyde dehydrogenase);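 note: potency is the fitted concentration of half-maximal effect; 0% = wells with enzyme and -100% = buffer wells without enzyme; nearly all actives have a fitted effect of over 50% in size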
Target sequence (B2RXH2 1-337 limits assumed): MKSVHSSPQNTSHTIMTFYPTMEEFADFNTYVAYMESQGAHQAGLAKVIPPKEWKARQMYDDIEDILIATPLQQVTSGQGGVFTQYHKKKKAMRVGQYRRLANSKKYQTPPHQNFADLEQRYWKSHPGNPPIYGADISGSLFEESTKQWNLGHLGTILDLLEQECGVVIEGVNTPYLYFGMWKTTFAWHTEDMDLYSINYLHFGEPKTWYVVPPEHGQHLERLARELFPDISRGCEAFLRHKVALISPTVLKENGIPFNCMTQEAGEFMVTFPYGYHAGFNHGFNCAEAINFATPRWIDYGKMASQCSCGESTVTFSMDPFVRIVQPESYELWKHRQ
HPGD inh: inhibitors of human 15-hydroxyprostaglandin dehydrogenase (HPGD). hit rate 4.3% among 150,000. Potency, µM, for the others: at the top dose activity change, negative = inhibition, hits mostly inhibitors. P15428. purified HPGD, NADH fluorescence kinetic, PGE2 substrate; note: potency is the fitted concentration of half-maximal effect
Target sequence (P15428 whole entry, looked up): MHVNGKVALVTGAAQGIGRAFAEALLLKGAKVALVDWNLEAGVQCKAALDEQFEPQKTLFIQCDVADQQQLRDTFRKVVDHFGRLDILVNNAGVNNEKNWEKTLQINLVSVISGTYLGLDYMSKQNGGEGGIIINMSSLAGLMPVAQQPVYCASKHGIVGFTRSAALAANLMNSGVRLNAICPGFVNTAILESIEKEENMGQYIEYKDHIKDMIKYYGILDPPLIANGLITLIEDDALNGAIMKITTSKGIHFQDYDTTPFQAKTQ
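NADH formation kinetics: reaction with 30 uM PGE2 and 1 mM NAD+ (final), 20 nM enzyme, Tris-HCl pH 8 with Tween 20, after 15 min compound preincubation at room temperature. Fluorescence change, last versus first of five reads.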
Numbers without * were called inactive; ? = inconclusive; · = not tested or not shown; [ ] = dose if it differs, or a comment. Unless noted, calls come from the whole dose curve; as a rule, active = well fitted inhibition curve with a large enough effect (not every such curve was filed as active); inconclusive = small, poorly fitted or top-dose-only effect, or another doubt; inactive = no such curve, though single readings can be large or run the other way. Unless noted, % is set by controls: 0 for no effect and ±100 for the full control effect.

SMILES | PNC inhibitor | ALDH1A1 inh | JMJD2E inh | HPGD inh
COC(=O)C1=C(C)NC=C([N+](=O)[O-])C1c1ccc(OC)cc1 (stereo unspecified) | 26.1 | -10.5% | 1.1% | -14.8%
Nc1c(Cl)ncnc1NCCc1ccc(O)cc1 | · | · | 11.3% | ·
CCOc1ccc2nc(NC(=O)Cn3[nH]c(=O)c4ccccc4c3=O)sc2c1 | · | · | -6.2% | ·
Cc1nnc(N2C(=O)C(O)=C(C(=O)c3ccco3)C2c2ccc(F)cc2)s1 (stereo unspecified) | -12.7 | -9.1% | 3.7% | -7.2%
CC(=O)NS(=O)(=O)c1ccc(NC(=S)NC(=O)CC(C)C)cc1 | · | 8.6% | -2.1% | ·
O=C(NC(=S)Nc1ccccc1N1CCCCC1)c1ccccc1 | · | 18.9µM* | -4.5% | ·
O=C(NC1CCCCC1NC(=O)c1ccco1)c1ccco1 (stereo unspecified) | -84.9* | 17.4% | -1.4% | -9.1%
COc1cc(/C=N/NC(=O)c2ccc(Cl)c(S(N)(=O)=O)c2)ccc1OCC(N)=O | · | -4.4% | ? | ·
O=C(Cn1cc(C(=O)c2cccs2)c2ccccc21)NCC1CCCO1 (stereo unspecified) | -12.9 | -12.3% | -2.2% | -1.3%
O=C(NNS(=O)(=O)c1ccc(Cl)cc1)c1cccc(S(=O)(=O)N2CCOCC2)c1 | · | · | -0.2% | ·
COc1cc(Cl)nn(-c2ccccc2)c1=O | ? | -0.9% | -0.2% | -11.8%
COc1ccc(C(C)=O)cc1CSc1ncccn1 | · | -7.6% | 12.1% | ·
CCS(=O)(=O)c1ccc(O)c(NC(=O)c2cc(OC)c(OC)c(OC)c2)c1 | ? | 15.8µM* | 2.1% | -17.4%
O=C(CSc1nc2ccccc2s1)NNC(=S)Nc1ccccc1 | ? | 8.91µM* | -4.1% | ?
COc1ccc(Cn2c(O)c(C=Nc3ccc(OC)cc3)c3ccccc3c2=O)cc1 | -16.6 | ? | -25.6% | -15.3%
CC1CCN(c2c(NCc3ccc(C(=O)NCc4cccnc4)cc3)c(=O)c2=O)CC1 | ? | 13.5% | 0.9% | ?
Cn1cccc1C(=O)NC(=O)COC(=O)c1ccc(O)cc1 | 24.6 | 3.16µM* | -23.8% | -18.7%
Cc1nnc(Sc2cc(NCCO)c([N+](=O)[O-])c3nonc23)s1 | · | -6.4% | -2.7% | ·
O=C(CCCSc1ccccc1)Nc1nc(-c2ccccn2)cs1 | -13.2 | ? | -10.8% | ?
CC(C)CN(CC(C)C)C(=O)CCCC(=O)N(CC(C)C)CC(C)C | ? | -2.7% | 10.7% | -8.5%
CCOc1cccc2oc(-c3ccccc3Cl)cc(=O)c12 | · | -10.0% | · | 44.7µM*
COCCNC(=O)C(=O)NCC1OCCCN1S(=O)(=O)c1cccs1 (stereo unspecified) | 3.3 | 17.8µM* | 7.9% | -8.9%
O=C(O)c1ccc(Sc2nnc(-c3cccc(Br)c3)o2)c([N+](=O)[O-])c1 | 17.8 | 15.1% | 2.2% | 14.1µM*
O=C1/C(=C/c2cccc(O)c2)SC(=S)N1CC1CCCO1 (stereo unspecified) | · | · | -2.0% | ·
O=C(CCN1C(=O)c2ccccc2C1=O)Nc1sc2c(c1C(=O)NCc1ccco1)CCCC2 | -113.9* | ? | -3.2% | -13.2%
SMILES | PNC inhibitor | ALDH1A1 inh | JMJD2E inh | HPGD inh
O=c1cc(CO)[nH]cc1OCc1ccccc1 | · | -0.5% | 2.5% | ·
Cc1ccc(C2CC(c3ccccc3)=NN2C(=S)Nc2ccccc2)o1 (stereo unspecified) | -87.7* | 2µM* | 11.9% | 17.8µM*
Cc1nn(C)cc1/C=N/O | 1.7 | 5.3% | 7.1% | -3.0%
COc1ccc(-n2c(C)cc(-c3csc(N)n3)c2C)cc1 | 22.8 | 25.1µM* | ? | -12.5%
c1ccc2c(c1)CCN(c1nc3cc4c(cc3s1)OCO4)C2 | ? | 25.1µM* | 18.2% | 31.6µM*
COC(=O)c1cncc(C)c1 | · | · | 10.6% | ·
Cc1noc(C)c1COC(=O)C(c1ccccc1)c1ccccc1 | · | 11.2µM* | 2.7% | ·
COc1ccc(CCC(=O)Nc2cc(S(C)(=O)=O)ccc2Cl)cc1 | · | -4.7% | -10.0% | ·
CCn1cnc2sc(-c3ccccc3)cc2c1=O | 11.9 | 14.1µM* | -24.7% | -20.7%
CC(=O)c1ccc2c(c1)C1C=CCC1C(C(=O)O)N2 (stereo unspecified) | · | ? | 2.3% | ·
O=C(CSc1ccc(-c2ccco2)nn1)NCc1ccc(Cl)cc1 | 16.4 | 7.08µM* | 11.6% | -18.2%
Cn1cccc1C(=O)Nc1nc(-c2ccccn2)cs1 | 34.7 | 14.1µM* | ? | 28.2µM*
COc1ccc(S(=O)(=O)NCCc2ccccc2)cc1 | 23.3 | ? | 2.2% | 3.4%
O=C1OCCC1Sc1nc2cc(Cl)ccc2n1Cc1ccccc1 (stereo unspecified) | -23.1 | 25.1µM* | 0.7% | -20.7%
CCS(=O)(=O)CCSc1nc(C)cc(C)c1C#N | -6.9 | ? | -9.3% | -1.5%
CCOCCCNC(=O)c1ccccc1Br | -22.5 | 8.6% | -2.5% | 10µM*
COC(=O)C1=C(C)N(CCc2ccc(OC)c(OC)c2)C(=O)/C1=C\c1ccc(O)cc1 | -116.4* | 25.1µM* | 4.7% | -2.0%
Cc1c(C)c(C)c(CC2(C)CSC2)c(CC2(C)CSC2)c1C | · | 0.9%[13.5 µM] | · | -1.1%
Cc1cccc2cc(CN(CC3CCCO3)C(=O)c3ccco3)c(=O)[nH]c12 (stereo unspecified) | 3.3 | ? | ? | -28.5%
CCCCCC(O)(CCN1CCCCC1)c1ccc(OCC)cc1 (stereo unspecified) | · | 1.78µM* | 7.2% | ·
O=C(Nc1ccc2c(c1)CCC2)c1cc(=O)[nH]c2ccccc12 | · | -17.7% | -20.4% | ·
CC1=NNC(=O)C1C(c1ccc(Cl)cc1)C(C#N)C#N (stereo unspecified) | · | · | -19.4% | ·
CC(=O)NS(=O)(=O)c1ccc(NC(=O)c2cc(-c3ccc(C)c(C)c3)nc3ccccc23)cc1 | -96.3* | -7.8% | ? | -23.2%
Cc1ccc(-n2nc(C)c3c2OC(N)=C(C#N)C3c2ccco2)cc1 (stereo unspecified) | -8.1 | 1.58µM* | -20.8% | ?
Cc1ccc(NC(=O)c2c(C)nn(-c3ccccc3)c2Cl)c(C)c1 | 37.2 | -11.8% | 5.7% | 14.1µM*
SMILES | PNC inhibitor | ALDH1A1 inh | JMJD2E inh | HPGD inh
Cc1c(C(=O)N(C)Cc2ccccc2)oc2ccc(S(=O)(=O)N3CCCC3)cc12 | 14.9 | 22.4µM* | -5.5% | -3.0%
CC1=C(c2ccccc2)[N+](=O)C2(CCCC2)N1[O-] | 13.1 | 4.5% | -2.0% | -13.8%
CCN(CC)CCCN1C=C2C(=O)C(C)(OC(=O)c3cccs3)C(=O)C=C2C=C1CCCC(=O)OC (stereo unspecified) | · | 15.5%[13.5 µM] | 4.2%[11.4 µM] | -1.0%
Cc1cc(C)c(C)c(S(=O)(=O)NCc2ccc(C(=O)N3CCCC3)cc2)c1C | · | ? | 13.2% | ·
CN(C)c1ccc(C(c2nnnn2C(C)(C)C)N2CCN(C(=O)c3ccco3)CC2)cc1 (stereo unspecified) | 38.2 | ? | -7.5% | ·
C(=N\c1nc2ccccc2n1CCN1CCCCC1)/c1ccc2c(c1)OCO2 | ? | ? | -10.3% | -6.5%
COCc1nc2ccccc2n1CCCOc1ccccc1 | -106.0* | -4.9% | 2.2% | -11.2%
COC(=O)C1NN=C(C(=O)c2ccccc2)C1c1ccccc1 (stereo unspecified) | 16.2 | ? | 0.4% | -11.1%
O=C(CC(Cc1ccccc1)c1ccco1)NC1CCCCC1 (stereo unspecified) | -13.2 | -6.6% | 6.7% | 14.1µM*
